The text below walks through data of ChEMBL document CHEMBL4513216, “Probing the Open Global Health Chemical Diversity Library for Multistage-Active Starting Points for Next-Generation Antimalarials” (ACS Infect Dis, 2020).

Out of some 65,000 compounds screened, about 2,100 (3.2%) showed an effect of 50% or more. The median lay at about -52%. The sample as a whole holds a higher share of strong results than the screen did.

The assay has as its system Plasmodium falciparum. Description: Screen against P. falciparum Asexual Blood Stage (ABS), at 5uM. The format is functional, Dd2. Conditions: tested at 5 uM.
Consider `CC(=O)C1(c2ccccc2)CCN(C(=O)c2ccc3nnnn3c2)CC1`, for which the INHIBITION is reported as -106%.

`O=C(c1ccc(-n2ccnc2)nc1)N1CCN2CCCCC2C1` (stereo unspecified): the INHIBITION is recorded as -56.6%.

On to `Cc1csc([C@H]2C[C@@H]3CCN(Cc4cc(C)on4)C[C@H]3O2)n1`, for which the INHIBITION is recorded as -69.7%.

Regarding `Cc1ccc(N2C[C@@H]3CN(Cc4ccsc4)CCO[C@@H]3C2)nn1`, the INHIBITION is reported as -56.6%.

With `CNCC[C@H]1CC(C)(C)Oc2ccc(OCC3CC3)cc21`, the INHIBITION is reported as 76.1%.

Regarding `Cc1c(CNC2CCN(c3ccccc3OC(F)F)C2)cnn1C` (stereo unspecified), the INHIBITION is given as 71%.

On to `O=C(C1CC(=O)N(c2ccccc2Br)C1)N1CCC2(CC1)OCCO2` (stereo unspecified), for which the INHIBITION is -113%.

On to `CC(C)N(C)Cc1cncc2c1CCN(CC(=O)N(C)C)C2`, for which the INHIBITION was -31.3%.

With `CC(Cc1c(F)cccc1F)NC(=O)CN(CC(N)=O)C(C)C` (stereo unspecified), the INHIBITION amounted to -23.8%.

Consider `CO[C@H]1CCN(S(=O)(=O)N(C)C)[C@@H]2CN(Cc3cccnc3)C[C@H]12`, for which the INHIBITION was found to be -7.26%.

Take `CC(=O)C1(c2ccccc2)CCN(C(=O)c2ccn3nnnc3c2)CC1`: the INHIBITION is -138%.

On to `c1cncc(N2CC[C@@H]3CN(CC4CC4)C[C@@H]3C2)c1`, for which the INHIBITION amounted to 6.94%.

Take `CN1CCC2(CCCN(c3nccc(C(F)(F)F)n3)C2)CC1`: the INHIBITION is reported as 79.4%.

On to `c1ccc(CO[C@H]2CO[C@@]3(CCN(Cc4ccoc4)C3)C2)nc1`, for which the INHIBITION is listed as 14.1%.

With `CN(C)CCN1C(=O)CCCC12CCCN(Cc1cccs1)C2` (stereo unspecified), the INHIBITION is listed as 73.5%.

With `COc1ccccc1CNC(C)c1ccc(-n2ccnc2)cc1` (stereo unspecified), the INHIBITION came out at 78.4%.

In the case of `c1cnc(Nc2ccc(C3CCCCN3)cn2)cn1` (stereo unspecified), the INHIBITION was determined as 13.6%.

For `CCN(CC)CCN(C)c1nc(-c2ccc(Cl)cc2)nc2c1CNC2`, the INHIBITION stood at 88.3%.

`CN1C(=O)C2(CCN(CCO)C2)c2ccccc21` (stereo unspecified): the INHIBITION is given as -143%.

On to `CC(C)NC(=O)N1CCOC2(CNC2)C1`, for which the INHIBITION was -131%.

Turning to `Cn1nc(CN2CCCCC(N)C2)c2c(Cl)cccc21` (stereo unspecified), the INHIBITION worked out at 66.2%.

As to `c1cnnc(N2CCCC2CNc2ncnc3sccc23)c1` (stereo unspecified), the INHIBITION stood at 82%.

Regarding `Cc1sc2nc(CCN)nc(N(CCN(C)C)CC3CCCO3)c2c1C` (stereo unspecified), the INHIBITION is reported as 70.2%.

On to `Cc1cnc(N2CCc3c(cnc(C)c3C(=O)O)C2)nc1`, for which the INHIBITION is reported as -89.7%.

Regarding `Cc1cc(C(=O)N2CCC3(CCN3Cc3ccc(F)cc3)C2)no1` (stereo unspecified), the INHIBITION is 4.88%.

As for `O=C(NCCc1c[nH]cn1)c1ccccc1C1CCNC1` (stereo unspecified), the INHIBITION is given as -101%.

For `NCC(=O)N1CCCCC1c1ccc(F)cc1` (stereo unspecified), the INHIBITION came to 85.3%.

Regarding `CCc1noc(C)c1C(=O)NCC(c1ccc(C)cc1)N(C)C` (stereo unspecified), the INHIBITION is given as 71.4%.

Regarding `CNC(=O)[C@@H]1C[C@H]2CN(C(=O)c3ccccn3)C[C@H]2N1C(C)C`, the INHIBITION is given as -23%.

For `Fc1ccc(F)c(CN2CCC(c3cc4ncccc4cn3)CC2)c1`, the INHIBITION was determined as 76%.

As for `COCC1CN(c2ccc(C#N)c(Cl)c2)CCO1` (stereo unspecified), the INHIBITION amounted to -35.5%.

For the molecule `COc1cc(CNC(C)Cn2cccn2)cc2c1OCCO2` (stereo unspecified), the INHIBITION is on record as -31%.

With `CCC1CN(C(=O)c2ccc(Cl)cc2O)CCN1C(C)C` (stereo unspecified), the INHIBITION turned out to be 73.3%.

In the case of `CC(C)N1CCN(C)C2(CCN(C(=O)c3ccnnc3)CC2)C1=O`, the INHIBITION was -37.3%.

Regarding `O=C(c1cc(-n2cnnn2)ccc1Cl)N1CCC2(CC1)OCCO2`, the INHIBITION is -29.7%.

Take `COc1ccc2[nH]c(C[C@@H]3C[C@@H](C(C)C)[C@H](CN(C)C)C=C3C)nc2c1`: the INHIBITION is reported as 78.9%.

For `Cc1nc(Nc2ccc(Cl)cn2)sc1C(=O)NCCCN1CCCCC1`, the INHIBITION was 81.4%.

As for `CNc1ncccc1CN1CCN2CCN(C)CC2C1` (stereo unspecified), the INHIBITION was -92.1%.

For `c1cc2c(cc1C1(CNC3=NCCN3)CCCC1)OCCO2`, the INHIBITION is recorded as 81.1%.

For `CC(Cn1ccnc1)NS(=O)(=O)c1ccc(C#N)c(Cl)c1` (stereo unspecified), the INHIBITION was determined as -24.8%.

Take `CC(Cn1cccn1)NCc1nc(-c2cccs2)no1` (stereo unspecified): the INHIBITION is reported as -230%.

Take `COc1cc(C2SCC(=O)Nc3[nH]ncc32)c(OC)c2c1OCO2` (stereo unspecified): the INHIBITION was -118%.

Regarding `O=C(C1CCOC1)N1CCC2(CCCNC2)CC1` (stereo unspecified), the INHIBITION stood at 0.28%.

In the case of `CCNC(=O)CCC(=O)NC(C)Cc1ccccc1Br` (stereo unspecified), the INHIBITION is recorded as -67.5%.

`FC(F)CNc1cnc(C2CCNCC2)cn1`: the INHIBITION was -139%.

As to `CCc1cc(N2CCN3CCCCC3C2)n2nccc2n1` (stereo unspecified), the INHIBITION is 6.52%.

In the case of `COc1ccc(C(=O)C2CCCN(Cc3ccncc3)C2)cc1OC` (stereo unspecified), the INHIBITION is listed as -128%.

On to `Cc1nn(-c2ccc(C(=O)O)cc2)c2c1C(c1ccsc1)SCC(=O)N2` (stereo unspecified), for which the INHIBITION is given as -82.6%.

Consider `COCCNc1c(C#N)c2c(c3nncn13)CN(C)CC2`, for which the INHIBITION is on record as -128%.

In the case of `Fc1ccccc1-c1cc(N2[C@@H]3CC[C@H]2CNC3)n2nccc2n1`, the INHIBITION is on record as -59%.

Turning to `FC1(F)CCNCC12CCN(c1cccnc1)C2` (stereo unspecified), the INHIBITION was 66.6%.

For the molecule `CC(=O)N1CCC2(CCN(CC(C)C)C2)C1` (stereo unspecified), the INHIBITION is -17.7%.

For the molecule `COCCN1CCC(c2cncc(-c3cccc(Cl)c3)n2)CC1`, the INHIBITION amounted to 71.1%.

For `CC(C)(C)n1cc(C2=CCN(CCc3ccccn3)CC2)cn1`, the INHIBITION is 45.2%.

With `COc1ccc(CN2C[C@H]3CCC[C@@H](CN(C)C4CC4)[C@H]3C2)cn1`, the INHIBITION was 78.2%.

With `CC(=O)N1C[C@H]2CNC[C@@]2(C(=O)NCCCOc2cccnc2)C1`, the INHIBITION is reported as -133%.

As to `O=C(c1nn(-c2ccccc2F)cc1O)N1CCC2(CC1)OCCO2`, the INHIBITION is given as -12.3%.

Turning to `Fc1cccc(C(NCc2ncc[nH]2)c2ccccn2)c1` (stereo unspecified), the INHIBITION is on record as 91.8%.

For `CCc1noc(C(C)N2CCN(C)CC2)n1` (stereo unspecified), the INHIBITION is given as -21%.

With `Clc1cccc2c3c([nH]c12)CCN(Cc1cc2n(n1)CCNC2)C3`, the INHIBITION turned out to be 79.1%.

With `CCOc1ccc2ccccc2c1CNCC1CCNCC1`, the INHIBITION is given as 91.6%.

As to `Cc1nccc([C@@H]2C[C@@H]3CCN(Cc4ccco4)C[C@H]3O2)n1`, the INHIBITION is listed as -17.2%.

With `Cc1cc(C2CCCN(CC(=O)Nc3nc4c(s3)CCC4)C2)n[nH]1` (stereo unspecified), the INHIBITION is listed as 86.9%.

`CCS(=O)(=O)NC[C@]12COC[C@H]1CN(Cc1ccccn1)C2`: the INHIBITION was -30.3%.

Regarding `Cc1nc(CN2CCO[C@H]3[C@@H](Oc4ccccn4)CC[C@@H]32)cs1`, the INHIBITION is reported as -47%.

Turning to `O=C1CSC(c2ccc(O)cc2)c2sccc2N1` (stereo unspecified), the INHIBITION is recorded as -74.5%.
